The target in assay [1] is human RAR-related Orphan Receptor gamma (RORg), RORC (gene 6097) (UniProt P51449). As to the kind of experiment: ATG_RORg_TRANS: Attagene TRANS-FACTORIAL HepG2 Assay for human RAR-related Orphan Receptor gamma (RORg) (AID 2283011). In outline:
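Activity is scored as increase in GAL4-UAS reporter mRNA over DMSO, detected by fluorescent RT-PCR and capillary electrophoresis in HepG2 cells transiently expressing a RORg-Gal4 chimera, 24 h after dosing.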

Assay [2] addresses Retinoic acid receptor RXR-alpha (Homo sapiens) (UniProt P19793). As to the kind of experiment: ATG_RXRa_TRANS: Attagene TRANS-FACTORIAL HepG2 Assay for human Retinoid X Receptor alpha (RXRa) (AID 2283012). In short, it runs like this:
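Cells (HepG2) carried transiently transfected GAL4-responsive reporter units. Following a 24 h chemical incubation, reporter mRNA induction was read via RT-PCR fragment analysis; DMSO served as negative control and baseline.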

Assay [3] concerns the target human Retinoid X Receptor beta (RXRb), RXRB (gene 6257) (UniProt P28702). As to the kind of experiment: ATG_RXRb_TRANS: Attagene TRANS-FACTORIAL HepG2 Assay for human Retinoid X Receptor beta (RXRb) (AID 2283013). In short, it runs like this: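 Multiplexed TRANS reporter assay in HepG2; 24 h dosing; reporter mRNA by RT-PCR/CE fluorescence; gain-of-signal relative to DMSO.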

Records with an inconclusive call do not appear. Active and inactive are the calls of the source. Rule for the calls: active = hit-call score of the fitted dose curve at least 0.9, where 1 is the maximum; inconclusive = response in the unintended direction; inactive = score below 0.9.

Retinoic acid receptor RXR-alpha (Homo sapiens), sequence (P19793 whole entry, looked up, the tested form may be a part): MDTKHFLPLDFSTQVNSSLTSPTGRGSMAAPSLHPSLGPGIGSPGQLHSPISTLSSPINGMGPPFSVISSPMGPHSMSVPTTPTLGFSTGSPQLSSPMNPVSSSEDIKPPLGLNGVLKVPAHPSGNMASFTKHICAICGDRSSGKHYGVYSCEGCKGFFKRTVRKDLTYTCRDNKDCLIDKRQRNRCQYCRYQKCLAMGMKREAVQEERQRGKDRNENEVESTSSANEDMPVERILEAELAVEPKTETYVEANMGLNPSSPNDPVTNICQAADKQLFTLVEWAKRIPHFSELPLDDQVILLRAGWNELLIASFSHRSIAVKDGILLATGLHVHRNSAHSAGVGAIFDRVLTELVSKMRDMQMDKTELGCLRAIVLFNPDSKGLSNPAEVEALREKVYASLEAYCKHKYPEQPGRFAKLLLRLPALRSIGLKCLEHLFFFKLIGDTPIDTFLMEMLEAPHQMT
human RAR-related Orphan Receptor gamma (RORg), RORC (gene 6097), sequence (P51449 whole entry, looked up, the tested form may be a part): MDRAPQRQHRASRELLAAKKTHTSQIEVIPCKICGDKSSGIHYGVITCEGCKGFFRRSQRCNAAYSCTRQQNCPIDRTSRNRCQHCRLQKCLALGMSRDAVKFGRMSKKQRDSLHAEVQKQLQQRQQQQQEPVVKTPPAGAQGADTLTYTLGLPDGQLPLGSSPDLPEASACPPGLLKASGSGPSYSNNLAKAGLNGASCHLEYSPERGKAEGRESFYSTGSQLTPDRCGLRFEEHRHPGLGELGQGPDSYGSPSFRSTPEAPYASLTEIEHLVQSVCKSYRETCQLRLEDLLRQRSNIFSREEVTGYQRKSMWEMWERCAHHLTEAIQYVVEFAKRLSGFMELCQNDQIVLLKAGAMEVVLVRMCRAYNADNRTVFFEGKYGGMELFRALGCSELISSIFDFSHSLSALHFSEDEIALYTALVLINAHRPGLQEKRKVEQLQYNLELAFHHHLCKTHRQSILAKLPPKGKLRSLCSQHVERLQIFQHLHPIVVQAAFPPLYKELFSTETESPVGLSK
human Retinoid X Receptor beta (RXRb), RXRB (gene 6257), sequence (P28702 whole entry, looked up): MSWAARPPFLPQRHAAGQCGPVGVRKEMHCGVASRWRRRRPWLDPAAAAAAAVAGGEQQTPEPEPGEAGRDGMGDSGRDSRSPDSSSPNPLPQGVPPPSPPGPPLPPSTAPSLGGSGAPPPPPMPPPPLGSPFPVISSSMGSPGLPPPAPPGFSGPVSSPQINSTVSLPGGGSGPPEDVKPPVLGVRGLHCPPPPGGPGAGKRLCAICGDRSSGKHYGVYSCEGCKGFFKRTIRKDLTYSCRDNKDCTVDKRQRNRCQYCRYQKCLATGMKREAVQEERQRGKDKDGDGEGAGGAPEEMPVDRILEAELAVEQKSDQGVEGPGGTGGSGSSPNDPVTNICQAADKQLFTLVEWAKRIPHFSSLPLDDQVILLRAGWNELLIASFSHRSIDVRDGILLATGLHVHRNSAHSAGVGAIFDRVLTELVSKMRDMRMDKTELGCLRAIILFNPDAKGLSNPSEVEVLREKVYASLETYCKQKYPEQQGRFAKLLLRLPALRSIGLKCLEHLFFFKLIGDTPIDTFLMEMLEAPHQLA

Turning to `O=Cc1ccc(F)cc1`, the compound was called inactive in assay [1], in assay [2] and in assay [3].

For the compound `CCCCOCCOCCOCCOCCO`, the compound was classed as inactive in assay [1]. Take `CCCCCOC(=O)CCC`: the compound was classed as inactive in assay [1], in assay [2] and in assay [3]. With `O=C(O)CN(CCN(CC(=O)O)CC(=O)O)CCN(CC(=O)O)CC(=O)O`, the compound was called inactive in assay [1] and in assay [2]. Turning to `CCCC(=O)C(C)=O`, the compound was called inactive in assay [1]. In the case of `CSc1nnc(C(C)(C)C)c(=O)[nH]1`, the compound was called inactive in assay [1] and in assay [2].

As to `CC1(CO)CN(c2ccccc2)NC1=O` (stereo not drawn), in assay [1], the outcome was inactive. The same measure, in the same setting: for `CC(=O)OCC=Cc1ccccc1` the value was “inactive”. In the case of `O=C(O)Cc1cccc2ccccc12`, the compound was called inactive in assay [1], in assay [2] and in assay [3]. Regarding `O=C(O)c1ccc(C(=O)O)cc1`, the result in assay [1] was inactive. Same read-out and setting: the value for `CC(C)C[C@H]1C(=O)N2CCC[C@H]2[C@]2(O)O[C@](NC(=O)[C@@H]3C=C4c5cccc6[nH]c(Br)c(c56)C[C@H]4N(C)C3)(C(C)C)C(=O)N12` was “inactive”.

In the case of `O=c1oc(=O)c2cc3c(=O)oc(=O)c3cc12`, the call in assay [1] and in assay [2] was inactive.

`O=C(Nc1ccccc1)c1cc([N+](=O)[O-])ccc1Cl`: the outcome in assay [1] and in assay [2] was inactive.

For the compound `O=C1NC(=O)c2ccccc21`, the compound was called inactive in assay [1]. For orientation: AC50 means the midpoint of the concentration-response curve, whichever way the signal moves. Turning to `CN1[C@@H]2CC(OC(=O)[C@H](CO)c3ccccc3)C[C@H]1[C@@H]1O[C@@H]12` (stereo partly drawn), the call in assay [1] and in assay [2] was inactive. Also, the concentration at half-maximal activity (AC50) in assay [3] was 160 µM (active). On to `O=C(O)CCCCC1CCSS1` (stereo not drawn), for which, in assay [1], the compound was classed as inactive. Consider `N#Cc1ccccc1`, for which the compound was classed as inactive in assay [1] and in assay [2]. With `COCCOCCOCCOCCOCCO`, the call in assay [1] was inactive. Consider `NCCCCCCN`, for which the result in assay [1] and in assay [2] was inactive.

On to `O=C[C@H](O)[C@H](O)[C@H](O)CO`, for which the result in assay [1] was inactive. Consider `CC1=CCC(O)(C(C)C)CC1` (stereo not drawn), for which the call in assay [1] and in assay [2] was inactive.

Turning to `COc1ccc(NC(=O)CC(C)=O)cc1`, the result in assay [1] and in assay [2] was inactive.

The values above are taken from PubChem BioAssay (EPA / NIEHS).
